Results as given in the supplement of paper PMC8699584.
± gives the standard deviation of the averaged measurements.

Key:
Molm13 = assay: cell viability relative to DMSO control (bortezomib = 0%); higher = less growth inhibition; conditions: 10 nM; 72 h
Method in brief: (§1)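 Each plate's values were converted to percentages by linear regression, taking DMSO-treated cells as 100% and positive-control-treated cells as 0%. These plates were 384-well plates of 679 approved and investigational compounds at a single 10 nM dose, onto which acute myeloid leukemia cells were dispensed at 1000 cells per well in 50 µL for 72 h, in duplicate. Cell viability came from CellTiter-Glo luminescence on an EnVision reader.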

Mv4-11 = assay: as above; conditions: 10 nM; 72 h
Method in brief: as §1

COc1ccc2c(c1)c(C1=C(c3c[nH]c4ccccc34)C(=O)NC1=O)cn2CCCN(C)C
cell viability (Molm13): 85.4 ± 2% | cell viability (Mv4-11): 103 ± 7.6%

O=c1[nH]c(C2CCCN2)nc2c1oc1ccc(Cl)cc12 (configuration not stated)
cell viability (Molm13): 96.9 ± 13% | cell viability (Mv4-11): 107 ± 3.5%

Cc1ccc(NC(=O)c2cccc(N(C)C)c2)cc1NC(=O)c1ccc(O)cc1
cell viability (Molm13): 94.6 ± 6% | cell viability (Mv4-11): 103 ± 5.7%

N#CCC(=O)NN [Cyanoacetohydrazide]
cell viability (Molm13): 128 ± 1.3% | cell viability (Mv4-11): 109 ± 22%

O=C(c1ccc(F)c(F)c1Nc1ccc(I)cc1F)N1CC(O)([C@@H]2CCCCN2)C1 [Cobimetinib]
cell viability (Molm13): 87.1 ± 14% | cell viability (Mv4-11): 103.3 ± 0.5%

CN(C)C/C=C/C(=O)Nc1cc2c(Nc3ccc(F)c(Cl)c3)ncnc2cc1O[C@H]1CCOC1 [Afatinib (BIBW2992)]
cell viability (Molm13): 87.5 ± 7.3% | cell viability (Mv4-11): 97.7 ± 6.9%
